In PubChem BioAssay:
For some assays here: Measured potencies and affinities stand elsewhere. The source made the active and inactive calls.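 How the source made its calls, unless noted: active means signal rise over 3 SD above mean of control wells given weak agonist, in both repeats and first screen; inactive means the rest.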

Legend:
[1] = test system: TRPC4 beta (transient receptor potential cation channel C4), mouse; test: TRPC4 cation channel opening, retest – cell-based, Fluo4 calcium, HEK293 TRPC4beta/mu-opioid, duplicates, 10 µM, confirmation (AID 2426;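 active means fluorescence ratio normalized to control raised more than 50% in primary screen plus both repeat runs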;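 on activation: percent rise of integrated ratio over buffer wells lacking compound which define 0%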); details: Fluo4 calcium fluorescence, at 10 µM; active compounds read high
[2] = test system: transient receptor potential cation channel C4 beta (TRPC4), mouse; test: TRPC4 cation channel opening, second retest – cell-based, second round, Fluo4, HEK293 TRPC4beta/mu-opioid, 1 µM, confirmation (AID 2461;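 active means primary screen active and over 50% activation in each of two duplicate runs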); details: Fluo4 calcium fluorescence, at 1 µM; active compounds read high
[3] = test system: TRPC4 (transient receptor potential cation channel C4 beta), mouse; test: potentiation of DAMGO EC20 TRPC4 response – cell-based, second round, Fluo-4, HEK293 TRPC4beta/mu-opioid, 1 µM, confirmation (AID 2554;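 active means primary screen hit whose fluorescence ratio, in both repeats, exceeds the weak agonist control mean by 3 SD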); details: DAMGO EC20, Fluo-4 calcium flux, at 1 µM; active compounds read high
[4] = test system: TRPC4 beta (transient receptor potential cation channel C4), mouse; test: potentiation of DAMGO EC20 TRPC4 response – cell-based, Fluo-4, HEK293 TRPC4beta/mu-opioid, confirmation (AID 2555;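 active means primary screen hit whose calcium fluorescence ratio, in both repeats, exceeds the weak agonist control mean by 3 SD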); details: DAMGO EC20, Fluo-4 calcium flux, at 10 µM; active compounds read high
[5] = molecular target: Short transient receptor potential channel 4 (Mus musculus) (UniProt Q9QUQ5); test: blockers of DAMGO-evoked TRPC4 calcium flux – cell-based, Fluo4, HEK293 TRPC4beta/mu-opioid, confirmation (AID 2636;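 active means calcium signal cut by more than 3 SD below the full-agonist control yet still positive, in both repeats and the earlier primary screen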); details: at 10 µM; active compounds read high
Sequence of Short transient receptor potential channel 4 (Mus musculus) (Q9QUQ5 whole entry, looked up): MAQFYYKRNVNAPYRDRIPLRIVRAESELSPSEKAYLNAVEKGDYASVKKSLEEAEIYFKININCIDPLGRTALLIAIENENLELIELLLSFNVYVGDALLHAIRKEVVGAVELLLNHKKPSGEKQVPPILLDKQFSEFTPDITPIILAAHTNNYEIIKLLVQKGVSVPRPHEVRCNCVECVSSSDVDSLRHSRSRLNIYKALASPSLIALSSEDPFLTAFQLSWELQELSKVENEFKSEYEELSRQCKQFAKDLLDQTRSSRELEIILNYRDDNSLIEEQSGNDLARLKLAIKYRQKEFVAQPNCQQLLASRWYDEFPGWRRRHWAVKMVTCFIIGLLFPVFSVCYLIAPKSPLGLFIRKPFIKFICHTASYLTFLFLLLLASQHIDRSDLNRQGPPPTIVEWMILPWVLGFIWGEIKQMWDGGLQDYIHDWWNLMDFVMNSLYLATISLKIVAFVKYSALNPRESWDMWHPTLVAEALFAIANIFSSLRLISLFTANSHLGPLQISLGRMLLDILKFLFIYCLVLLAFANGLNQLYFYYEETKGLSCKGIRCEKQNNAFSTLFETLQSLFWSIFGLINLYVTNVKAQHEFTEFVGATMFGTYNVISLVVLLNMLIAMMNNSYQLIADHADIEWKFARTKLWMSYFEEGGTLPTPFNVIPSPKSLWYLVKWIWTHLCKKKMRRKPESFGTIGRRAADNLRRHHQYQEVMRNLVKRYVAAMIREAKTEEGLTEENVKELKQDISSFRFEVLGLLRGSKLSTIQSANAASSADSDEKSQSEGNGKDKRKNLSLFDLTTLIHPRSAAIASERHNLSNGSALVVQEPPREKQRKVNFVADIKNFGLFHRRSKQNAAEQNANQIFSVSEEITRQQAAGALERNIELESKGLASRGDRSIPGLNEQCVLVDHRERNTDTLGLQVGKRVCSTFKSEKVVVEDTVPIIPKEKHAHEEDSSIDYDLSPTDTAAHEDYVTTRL

[6] = molecular target: Short transient receptor potential channel 4 (Mus musculus) (UniProt Q9QUQ5); test: blockers of DAMGO-evoked TRPC4 calcium flux – cell-based, second round, Fluo4, HEK293 TRPC4beta/mu-opioid, 1 µM, confirmation (AID 2637;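 active means calcium signal ratio cut to more than 3 SD under the fully stimulated control mean yet still positive, in both repeats and the primary screen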;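 on inhibition: percent of integrated ratio relative to wells lacking test compound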); details: at 1 µM; active compounds read high
[7] = molecular target: Short transient receptor potential channel 4 (Mus musculus) (UniProt Q9QUQ5); test: calcium entry via TRPC4 opening agents – cell-based, HEK293 TRPC4/mu-opioid, Fluo-4 calcium, dose response (AID 434937;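 active means primary screen activator hit with a dose response curve and TRPC4 channel activation at any tested dose; inactive means no activation, no dose response, or not a primary hit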)
[8] = molecular target: Short transient receptor potential channel 4 (Mus musculus) (UniProt Q9QUQ5); test: potentiation of DAMGO-evoked TRPC4 calcium signal – cell-based, HEK293 TRPC4/mu-opioid, Fluo-4 calcium, EC20 DAMGO, dose response (AID 434941;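 active means earlier screen potentiator hit that boosts the TRPC4 ion channel at some dose, with a dose response; inactive means no potentiation, no dose response, or not a prior hit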;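 further: calcium entry triggered by an EC20 dose of DAMGO at the co-expressed mu-opioid receptor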)
[9] = molecular target: Short transient receptor potential channel 6 (Mus musculus) (UniProt Q61143); test: TRPC6 blockade by TRPC4 inhibitor hits – cell-based, HEK293, membrane potential dye, duplicate, selectivity assay for TRPC4 inhibitor project, confirmation (AID 434948;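 active means active in primary screen and both duplicates, each dropping signal beyond three positive-control SD with fluorescence still positive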); details: HEK293 TRPC6, membrane potential dye fluorescence, at 10 µM, stimulated with maximal-effect acetylcholine; active compounds read high
Sequence of Short transient receptor potential channel 6 (Mus musculus) (Q61143 whole entry, looked up): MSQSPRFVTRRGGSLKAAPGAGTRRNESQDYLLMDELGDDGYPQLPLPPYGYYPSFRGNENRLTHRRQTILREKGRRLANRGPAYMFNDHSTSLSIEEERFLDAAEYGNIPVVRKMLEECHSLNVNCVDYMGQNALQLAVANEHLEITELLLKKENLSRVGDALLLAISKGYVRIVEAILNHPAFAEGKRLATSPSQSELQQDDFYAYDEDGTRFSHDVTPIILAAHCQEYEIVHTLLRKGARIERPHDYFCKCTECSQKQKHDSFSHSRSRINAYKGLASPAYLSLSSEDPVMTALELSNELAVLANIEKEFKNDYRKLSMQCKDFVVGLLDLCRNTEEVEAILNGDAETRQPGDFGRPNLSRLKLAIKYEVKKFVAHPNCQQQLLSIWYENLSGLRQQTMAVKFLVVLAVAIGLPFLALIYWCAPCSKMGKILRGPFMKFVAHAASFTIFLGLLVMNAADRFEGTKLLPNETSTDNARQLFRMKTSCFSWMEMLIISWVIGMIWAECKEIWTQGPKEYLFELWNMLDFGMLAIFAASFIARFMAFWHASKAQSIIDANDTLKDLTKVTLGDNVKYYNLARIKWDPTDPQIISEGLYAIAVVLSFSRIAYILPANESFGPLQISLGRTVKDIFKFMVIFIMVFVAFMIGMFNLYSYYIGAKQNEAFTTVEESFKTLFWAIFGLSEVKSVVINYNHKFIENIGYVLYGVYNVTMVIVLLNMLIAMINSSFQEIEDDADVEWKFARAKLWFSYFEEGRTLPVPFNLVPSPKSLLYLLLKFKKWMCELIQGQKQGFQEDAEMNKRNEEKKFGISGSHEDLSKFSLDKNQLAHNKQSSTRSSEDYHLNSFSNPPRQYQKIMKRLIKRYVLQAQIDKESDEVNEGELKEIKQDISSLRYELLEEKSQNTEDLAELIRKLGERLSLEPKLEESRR

[10] = molecular target: Short transient receptor potential channel 6 (Mus musculus) (UniProt Q61143); test: TRPC6 opening by TRPC4 activator hits – cell-based, HEK293, membrane potential dye, duplicate, selectivity assay for TRPC4 activator project, confirmation (AID 434950;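 active means membrane potential signal rise above negative control mean plus 3 SD in both duplicates, also active in the earlier TRPC4 screen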); details: HEK293 TRPC6, membrane potential fluorescence, at 10 µM; activation: active compounds read high; outcome: activation
[11] = molecular target: Short transient receptor potential channel 6 (Mus musculus) (UniProt Q61143); test: positive modulators of mouse TRPC6 channel – HEK293 cells, membrane potential dye, duplicate, selectivity assay for TRPC4 potentiator project, confirmation (AID 434952;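 active means compound raising the membrane signal above positive-control mean plus 3 SD in both repeats, and a primary screen hit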); details: HEK293 TRPC6, membrane potential dye fluorescence, at 10 µM, maximal acetylcholine added after compound; active compounds read high
[12] = molecular target: Short transient receptor potential channel 4 (Mus musculus) (UniProt Q9QUQ5); test: calcium flux activators in TRPC4/5HT1a cells, counter-screen for TRPC4 activator project, cell-based, second counter screen, HEK293 TRPC4/5HT1a, Fluo-4 (AID 434977;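 active means calcium signal rise above buffer-control mean plus 5 SD in both duplicates, and also a hit in the primary screen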;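 on activation: plate controls were assay buffer for no effect and maximal serotonin response for full effect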); details: Fluo-4 calcium flux, at 10 µM; active compounds read high
[13] = serotonin-gated TRPC4 signal block – cell-based, second counter screen, HEK293 TRPC4/5HT1a, Fluo-4, counter-screen for TRPC4 inhibitor project, confirmation (AID 434978;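 active means primary screen active whose calcium signal fell more than 3 SD beyond the full-serotonin control mean in both duplicate plates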;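 on outcome: serotonin given first at submaximal then at maximal dose after compound preincubation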); details: Fluo-4 calcium flux, at 10 µM, serotonin added to trigger calcium flux; active compounds read high
[14] = test system: TRPC4 (mouse), co-expressed with 5HT1a in HEK293; test: enhancement of serotonin-evoked TRPC4 response – cell-based, second counter screen, HEK293 TRPC4/5HT1a, Fluo-4, counter-screen for TRPC4 potentiator project, confirmation (AID 434979); details: Fluo-4 calcium flux, at 10 µM, serotonin added at its EC20 dose; active compounds read high
[15] = nonspecific calcium rise without TRPC4 – cell-based, HEK293 mu-opioid receptor line, counter-screen for TRPC4 activator project, confirmation (AID 449723;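 active means hit in primary screen, with calcium signal over 5 SD above buffer well mean in both duplicates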;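 further: counter screen cells carry the mu-opioid receptor alone and lack TRPC4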); details: HEK293 mu-opioid cells, Fluo-4 calcium fluorescence, at 10 µM; active compounds read high
[16] = nonspecific potentiation of DAMGO calcium response – cell-based, HEK293 mu-opioid receptor line, counter-screen for TRPC4 allosteric potentiator project, confirmation (AID 449724;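 active means calcium signal rise more than 3 SD above the low-dose agonist control mean, in both duplicate plates and the primary screen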); details: HEK293 mu-opioid receptor cells, Fluo-4 calcium flux, at 10 µM, compound added before EC20 DAMGO stimulus; active compounds read high

CC(=O)Nc1ccc(S(=O)(=O)Nc2nc3ccc(C)cc3s2)cc1
active: inhibition [5] 65%
inactive: outcome [1] | outcome [2] | outcome [3] | outcome [4] | outcome [6] | outcome [7] | outcome [8] | outcome [9] | outcome [10] | outcome [11] | outcome [12] | outcome [13] | outcome [14] | outcome [15] | outcome [16]

O=C(O)c1ccc(N/N=C/c2ccc(-c3cccc(Cl)c3)o2)cc1
inactive: outcome [1] | outcome [2] | outcome [3] | outcome [4] | outcome [7] | outcome [8] | outcome [9] | outcome [10] | outcome [11] | outcome [12] | outcome [13] | outcome [14] | outcome [15] | outcome [16]
active: inhibition [5] 87% | inhibition [6] 42%

Cc1cc(NCc2ccccc2)nc(N2CCOCC2)n1
inactive: outcome [1] | outcome [2] | outcome [3] | outcome [4] | outcome [7] | outcome [8] | outcome [9] | outcome [10] | outcome [11] | outcome [12] | outcome [14] | outcome [15] | outcome [16]
active: inhibition [5] 95% | inhibition [6] 40% | inhibition [13] 26.5%

CCc1ccc(/C=C2/SC(=S)N(CCCC(=O)Nc3ccccc3C(=O)O)C2=O)cc1
inactive: outcome [1] | outcome [2] | outcome [3] | outcome [4] | outcome [6] | outcome [7] | outcome [8] | outcome [9] | outcome [10] | outcome [11] | outcome [12] | outcome [14] | outcome [15] | outcome [16]
active: inhibition [5] 93% | inhibition [13] 21.2%

CCOc1ccc2ccccc2c1CNCCc1ccc(S(N)(=O)=O)cc1
inactive: outcome [1] | outcome [2] | outcome [3] | outcome [4] | outcome [6] | outcome [7] | outcome [8] | outcome [9] | outcome [10] | outcome [11] | outcome [12] | outcome [14] | outcome [15] | outcome [16]
active: inhibition [5] 92% | inhibition [13] 35.5%

O=[N+]([O-])c1ccc(O)c(C2=NNC(c3ccccc3F)C2)c1 (centres undefined)
active: activation [1] 87% | inhibition [5] 55% | inhibition [9] 50% | activation [12] 8.52% | activation [15] 20.8%
inactive: outcome [2] | outcome [3] | outcome [4] | outcome [6] | outcome [7] | outcome [8] | outcome [10] | outcome [11] | outcome [13] | outcome [14] | outcome [16]

CCOc1cccc(CNCCO)c1OCc1ccc(Cl)cc1
active: inhibition [5] 92% | inhibition [13] 26.5%
inactive: outcome [1] | outcome [2] | outcome [3] | outcome [4] | outcome [6] | outcome [7] | outcome [8] | outcome [9] | outcome [10] | outcome [11] | outcome [12] | outcome [14] | outcome [15] | outcome [16]

N/C(Cc1cccc2ccccc12)=N\OC(=O)c1cccs1
active: inhibition [5] 54% | inhibition [6] 55%
inactive: outcome [1] | outcome [2] | outcome [3] | outcome [4] | outcome [7] | outcome [8] | outcome [9] | outcome [10] | outcome [11] | outcome [12] | outcome [13] | outcome [14] | outcome [15] | outcome [16]

Cn1c(-c2ccc(F)cc2)cnc1NCc1ccc(F)cc1F
active: inhibition [5] 88% | inhibition [6] 46% | inhibition [13] 29.9%
inactive: outcome [1] | outcome [2] | outcome [3] | outcome [4] | outcome [7] | outcome [8] | outcome [9] | outcome [10] | outcome [11] | outcome [12] | outcome [14] | outcome [15] | outcome [16]

Nc1cc(C(F)(F)F)ccc1Nc1ccccc1
active: inhibition [5] 90% | inhibition [13] 27.6%
inactive: outcome [1] | outcome [2] | outcome [3] | outcome [4] | outcome [6] | outcome [7] | outcome [8] | outcome [9] | outcome [10] | outcome [11] | outcome [12] | outcome [14] | outcome [15] | outcome [16]

Cc1cc(/C=C2/C(=N)N3C(=NC2=O)SN=C3S(C)(=O)=O)c(C)n1-c1ccccc1F
inactive: outcome [1] | outcome [2] | outcome [3] | outcome [4] | outcome [5] | outcome [6] | outcome [7] | outcome [8] | outcome [9] | outcome [10] | outcome [11] | outcome [12] | outcome [13] | outcome [14] | outcome [15] | outcome [16]

Cc1cccn2c(=O)c(/C=N/O)c(N3CCCC3)nc12
inactive: outcome [1] | outcome [2] | outcome [3] | outcome [4] | outcome [7] | outcome [8] | outcome [9] | outcome [10] | outcome [11] | outcome [12] | outcome [14] | outcome [15] | outcome [16]
active: inhibition [5] 57% | inhibition [6] 72% | inhibition [13] 35%

Cc1nc2scc(-c3ccccc3)c2c(=O)n1N=C1C=CC(=O)C=C1
active: inhibition [5] 69% | inhibition [13] 21%
inactive: outcome [1] | outcome [2] | outcome [3] | outcome [4] | outcome [6] | outcome [7] | outcome [8] | outcome [9] | outcome [10] | outcome [11] | outcome [12] | outcome [14] | outcome [15] | outcome [16]

Cc1oc(-c2ccoc2)nc1CN(Cc1ccccc1)CC1CC1
inactive: outcome [1] | outcome [2] | outcome [3] | outcome [4] | outcome [6] | outcome [7] | outcome [8] | outcome [9] | outcome [10] | outcome [11] | outcome [12] | outcome [13] | outcome [14] | outcome [15] | outcome [16]
active: inhibition [5] 95%
